# Results taken from PubChem BioAssay (NCI).
# About 83,000 compounds went through this panel and 20% of them were active in at least one assay; those are over-represented in the sample as a whole.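 Single-concentration screen, 48 h exposure, 96-well plates. Endpoint: percent growth. Below 10 = active.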 Unmarked numbers belong to inactive results. Active and inactive are the calls of the source.
# Columns and labels:
# Test in all cases: NCI-60 one-dose screen, 48 h (100 = growth as untreated, 0 = no growth, -100 = all killed)
# Settings in all cases: 10 µM
# 786-0 renal = test system: 786-0 renal
# MALME-3M melanoma = test system: MALME-3M melanoma
# MDA-MB-231 breast = test system: MDA-MB-231 breast
# SF-268 CNS = test system: SF-268 CNS
# SF-295 CNS = test system: SF-295 CNS
# UACC-257 melanoma = test system: UACC-257 melanoma
# SK-MEL-28 melanoma = test system: SK-MEL-28 melanoma
# EKVX NSCLC = test system: EKVX NSCLC
# UO-31 renal = test system: UO-31 renal
# TK-10 renal = test system: TK-10 renal
# ACHN renal = test system: ACHN renal
# CAKI-1 renal = test system: CAKI-1 renal
# A498 renal = test system: A498 renal
# OVCAR-8 ovarian = test system: OVCAR-8 ovarian
# OVCAR-5 ovarian = test system: OVCAR-5 ovarian
# OVCAR-3 ovarian = test system: OVCAR-3 ovarian
# HS 578T breast = test system: HS 578T breast
# BT-549 breast = test system: BT-549 breast
# MDA-MB-435 melanoma = test system: MDA-MB-435 melanoma
# SW-620 colon = test system: SW-620 colon
Structure (SMILES),growth (786-0 renal),growth (MALME-3M melanoma),growth (MDA-MB-231 breast),growth (SF-268 CNS),growth (SF-295 CNS),growth (UACC-257 melanoma),growth (SK-MEL-28 melanoma),growth (EKVX NSCLC),growth (UO-31 renal),growth (TK-10 renal),growth (ACHN renal),growth (CAKI-1 renal),growth (A498 renal),growth (OVCAR-8 ovarian),growth (OVCAR-5 ovarian),growth (OVCAR-3 ovarian),growth (HS 578T breast),growth (BT-549 breast),growth (MDA-MB-435 melanoma),growth (SW-620 colon)
Cc1ccc2sc3c(c2c1)Oc1nc[nH]c(=O)c1C3c1cccc(F)c1 (stereo not given),102%,98.7%,91.1%,104%,109%,101%,110%,87.9%,66.3%,154%,97%,83.2%,129%,107%,108%,114%,94.4%,95.5%,96.1%,102%
O=C(Nc1ccc(OCc2ccc(F)cc2)cc1)Nc1ccc(Cl)c(C(F)(F)F)c1,13.5%,-10.2% (active),6.32% (active),39%,-30.4% (active),-1.33% (active),31.4%,8.3% (active),7.5% (active),20.2%,14.6%,2.77% (active),-9.28% (active),12.8%,31.9%,34.5%,24%,-15.9% (active),-12.4% (active),22.3%
O=C(CC(=O)Nc1ccc(Oc2ncnc3scc(Nc4n[nH]c(=S)s4)c23)cc1)Nc1ccc(Cl)cc1,101%,109%,73.8%,85%,99.6%,104%,101%,75.6%,47%,137%,77.4%,62.9%,108%,93.5%,79%,82.7%,86%,80.2%,83.2%,93.5%
CC(C)(C)c1cc(/C=C2\S/C(=N/c3ncn[nH]3)NC2=O)cc(C(C)(C)C)c1O,24.5%,36.8%,23.7%,23.3%,14.3%,17.5%,21.6%,12.3%,15.1%,24%,18.2%,19.6%,32.8%,10.8%,32.8%,17.3%,11.8%,-2.05% (active),11.9%,15.1%
O=C(CC(=O)Nc1ccc(Oc2ncnc3scc(Nc4n[nH]c(=S)s4)c23)cc1)Nc1ccc(Br)cc1,109%,105%,101%,98.7%,112%,104%,110%,101%,85.1%,146%,106%,88.8%,121%,102%,106%,105%,96.7%,108%,103%,101%
O=C(CSc1nc2ccccc2c(=O)n1-c1ccc(Cl)cc1)Nc1ccc(-c2nc3ccc([N+](=O)[O-])cc3[nH]2)cc1,53.7%,21.7%,42.7%,38.4%,23.7%,36%,21.1%,35.9%,74.3%,89.9%,45.5%,40.8%,81.7%,-87.5% (active),92.6%,19.4%,11.8%,-2.07% (active),39.6%,64.2%
Cc1cc(N=C2NC(=O)S/C2=C\c2ccc(F)cc2)n[nH]1,10.3%,-7% (active),9.79% (active),29%,12.1%,19.6%,-7.09% (active),15.2%,12.1%,32.7%,27.4%,21.2%,64%,12.2%,31%,20.2%,10%,3.56% (active),-11.3% (active),20.7%
Cn1cc(-c2nc(N)nnc2-c2c[nH]c3ccccc23)c2cc(Br)cnc21,28.4%,36.7%,16.3%,20.3%,15%,46%,39.8%,29.8%,11.8%,64.2%,19.2%,11.9%,96.3%,5.76% (active),21.8%,9.25% (active),40.7%,-29.6% (active),-25.2% (active),24.7%
O=C1NC(=S)S/C1=C\c1cn(-c2ccccc2)nc1-c1ccc([N+](=O)[O-])cc1,17.9%,-5.53% (active),24.7%,42.7%,5.23% (active),-10.5% (active),18.3%,9.43% (active),14%,19.3%,12.6%,14.5%,-2.74% (active),18%,48.5%,21.7%,30.1%,-16% (active),6.24% (active),21.7%
O=C(Nc1ccc(Oc2ncnc3scc(Nc4n[nH]c(=S)s4)c23)cc1)C1(C(=O)Nc2cccc(C(F)(F)F)c2)CC1,107%,95.8%,92.7%,102%,108%,110%,108%,97.1%,69.4%,143%,95.6%,81.6%,122%,103%,87.9%,104%,100%,96.1%,105%,103%
O=C1NC2C=CC=CC2/C1=C1/SC(=S)N(C2CC(=O)N(c3ccc(Br)cc3)C2=O)C1=O (stereo not given),97.5%,97.6%,101%,95.7%,109%,95.9%,101%,92.6%,68.3%,124%,94.1%,77.1%,129%,97.6%,104%,92.2%,98.9%,101%,95.7%,93.4%
Cn1cc(-c2nnc(N)nc2-c2c[nH]c3ccccc23)c2cc(Br)cnc21,40.1%,45.9%,54.8%,57.4%,37.2%,73%,49.2%,46.6%,24.7%,61.4%,39.7%,24.3%,81.9%,62%,94.3%,65.1%,77.3%,17%,5.61% (active),57.8%
Cc1ccc2c(c1)C(=O)/C(=C/c1ccc([N+](=O)[O-])cc1)S2,101%,97.8%,98.1%,96.4%,98.2%,101%,109%,91.6%,58.2%,135%,102%,61.9%,114%,105%,82.9%,103%,86%,101%,98.9%,49.4%
COc1cc(C2CC(c3ccc(Oc4ccc(Cl)cc4)cc3)=NN2c2nc(-c3ccc(Cl)cc3)c(C#N)c(N3CCOCC3)n2)cc(OC)c1OC (stereo not given),98.8%,106%,100%,104%,107%,101%,97.8%,94.5%,79.2%,96.1%,96.5%,79%,114%,104%,101%,117%,104%,116%,94.2%,101%
COc1cccc(O)c1/C=C1\SCc2cc3c(OC)cccc3[o+]c21,105%,107%,102%,103%,99%,103%,105%,105%,65.5%,111%,104%,96.8%,141%,107%,105%,108%,111%,111%,132%,115%
COc1ccc(C(=O)COc2ccc(NC(=O)Nc3ccc(Cl)c(C(F)(F)F)c3)cc2)cc1,25.2%,31.3%,35.3%,37.9%,5.9% (active),11.8%,40.1%,10.3%,33.3%,46.8%,17.9%,27.2%,60.8%,22.5%,67.7%,28.3%,53.4%,38%,27.3%,54.6%
Cc1ccc2c(c1)C(=O)/C(=C/c1c[nH]c3ccccc13)S2,63.9%,91.9%,59.7%,44.9%,73.2%,72.4%,65.2%,50.8%,40.4%,105%,58.2%,37.1%,127%,55.3%,87%,42.7%,55.6%,33.8%,43.8%,28.6%
